Source: PubChem BioAssay (National Center for Advancing Translational Sciences (NCATS))
Shown are actives, neighbours in structure and some others; about 8.7% of the full set was active somewhere.
HP1b binding inh: HTS for Inhibitors of HP1-beta Chromodomain Interactions with Methylated Histone Tails. Chromobox protein homolog 1 (Homo sapiens), P83916. AlphaScreen HP1-beta / biotin-H3K9me3 peptide binding. Potency, µM (titrated, usually from 114 µM), usual class: inhibitors. 390,000 compounds, 0.56% hits. AID 540317, 2011; also: nearly all actives have a fitted effect of over 70% in size
Target sequence (P83916 whole entry, looked up): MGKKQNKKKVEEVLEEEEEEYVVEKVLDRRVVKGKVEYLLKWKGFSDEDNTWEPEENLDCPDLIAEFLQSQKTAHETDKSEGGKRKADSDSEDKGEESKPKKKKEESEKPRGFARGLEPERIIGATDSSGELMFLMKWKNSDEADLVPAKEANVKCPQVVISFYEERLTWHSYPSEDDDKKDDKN
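HP1-beta protein (50 nM final) preincubated 30 min at room temperature with biotinylated H3(1-18)K9me3 peptide (50 nM) in PBS pH 7.4, 0.01% Tween-20, then compound added for 30 min. AlphaScreen streptavidin donor/nickel chelate acceptor beads (10 ug/mL final), 30 min dark, luminescence read.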
ALOX12 inh: Primary qHTS assay for inhibitors of human arachidonate 12S-lipoxygenase (ALOX12): Round 2. purified 12hLO, xylenol orange hydroperoxide absorbance. Polyunsaturated fatty acid lipoxygenase ALOX12 (Homo sapiens), P18054. 580,000 compounds, 1.1% hits. Potency, µM (highest dose often 108 µM), hits mostly inhibitors
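Hydroperoxide product was detected by ferrous iron/xylenol orange as the 573 to 405 nm absorbance ratio. Arachidonic acid at 40 uM (final) was turned over for 30 min at room temperature by 150 nM human 12hLO, pH 7.0 Hepes buffer, after 15 min compound preincubation.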
JMJD2A Tudor inh: qHTS Assay for Inhibitors of JMJD2A-Tudor Domain; Lysine-specific demethylase 4A (Homo sapiens), O75164; AlphaScreen JMJD2A-Tudor / H3K4me3 peptide binding; Potency, µM (series often up to 114 µM), usual class: inhibitors; 390,000 compounds, 4.4% hits; AID 504339, 2011; also: nearly all actives have a fitted effect of over 50% in size
G9a block: qHTS Assay for Inhibitors of Histone Lysine Methyltransferase G9a; 350,000 compounds, 8.8% hits; G9a H3K9 monomethylation, AlphaScreen, 2 h; Potency, µM (series often up to 102 µM), most hits filed as inhibitors; AID 504332, 2011; Histone-lysine N-methyltransferase EHMT2 (Homo sapiens), Q96KQ7; also: nearly all actives have a fitted effect of over 75% in size
Target sequence (Q96KQ7 913-1193 limits assumed): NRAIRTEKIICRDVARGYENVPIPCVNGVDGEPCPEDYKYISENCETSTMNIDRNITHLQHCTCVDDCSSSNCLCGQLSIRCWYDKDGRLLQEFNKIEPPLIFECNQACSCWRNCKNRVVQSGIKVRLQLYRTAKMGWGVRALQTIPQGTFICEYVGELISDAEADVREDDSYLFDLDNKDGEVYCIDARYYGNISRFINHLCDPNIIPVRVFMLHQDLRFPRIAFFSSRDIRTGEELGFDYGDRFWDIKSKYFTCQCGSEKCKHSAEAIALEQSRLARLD
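Signal arises when biotinylated H3K9 peptide, once monomethylated, bridges streptavidin donor and antibody-captured acceptor beads. Enzyme at 20 nM was preincubated 15 min with test compounds; peptide 500 nM and SAM 20 uM then reacted for 2 h.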
Sfp PPTase inh: qHTS Assay for Inhibitors of Bacillus subtilis Sfp phosphopantetheinyl transferase (PPTase). 4'-phosphopantetheinyl transferase ffp (Bacillus subtilis), Q9F4F7. Biochemical Sfp PPTase activity, qHTS. Potency, µM, actives largely listed as inhibitors. 310,000 compounds, 3.5% hits;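 also: the enzyme is Sfp with the accession as filed and its product quenches rhodamine fluorescence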
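Step 1, compound plus 15 nM Sfp-PPTase, 15 min, room temperature. Step 2, add rhodamine-CoA (5 uM) and BHQ-2-YbbR (12.5 uM). Step 3, read 525/598 nm fluorescence at 0 and 30 min.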
BAZ2B block: qHTS Assay for Inhibitors of BAZ2B | AID 504333, 2011 | Potency, µM (doses to about 114 µM), hits mostly inhibitors | 360,000 compounds, 4.4% hits | AlphaScreen BAZ2B-H3K14Ac peptide displacement; also: nearly all actives have a fitted effect of over 60% in size
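AlphaScreen displacement: compounds (up to 110uM) incubated 30 min at room temperature with a preformed 50 nM BAZ2B/50 nM biotinylated H3K14Ac peptide complex in PBS pH 7.4 with Tween-20. Donor and acceptor beads at 10 ug/mL final added, 20 min light-protected before reading.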
A number is an active result; [ ] = dose if it differs, or a comment. Calls follow the shape of the dose curve; as a rule, active = well fitted curve in the direction sought with a large enough effect; inconclusive = small, poorly fitted or top-dose-only effect, or another doubt; inactive = no such curve, though single readings can be large; an effect the other way counts as inactive or inconclusive.

Screening O=C(N/N=C\c1ccc([N+](=O)[O-])o1)C1COc2ccccc2O1 (stereo unspecified) returned HP1b binding inh inactive, ALOX12 inh inactive, JMJD2A Tudor inh inactive, G9a block 56µM, Sfp PPTase inh inactive and BAZ2B block inactive.
For CC(CCc1ccccc1)NC(=O)CN1CCSc2ccccc21 (stereo unspecified) the results were HP1b binding inh 79µM, ALOX12 inh inactive, JMJD2A Tudor inh 56µM, G9a block 32µM, Sfp PPTase inh inconclusive and BAZ2B block inconclusive.
`Cc1nn(-c2ccccc2)c2c1C(c1ccc([N+](=O)[O-])cc1)C(C#N)=C(N)O2` (stereo unspecified) gave HP1b binding inh inactive, ALOX12 inh inactive, JMJD2A Tudor inh inactive, G9a block 50µM, Sfp PPTase inh inactive and BAZ2B block inconclusive.
`COc1cccc(/C=N/n2c(SC)nnc2-c2ccccc2)c1OC` gave HP1b binding inh inactive, ALOX12 inh inactive, JMJD2A Tudor inh inactive, G9a block inconclusive, Sfp PPTase inh inactive and BAZ2B block inactive.
Screening Cc1cccc(NC(=O)C(C)SCc2nc3sc(C)c(C)c3c(=O)[nH]2)n1 (stereo unspecified) returned HP1b binding inh inactive, ALOX12 inh inactive, JMJD2A Tudor inh inactive, G9a block 44.7µM, Sfp PPTase inh inactive and BAZ2B block inactive.
Screening Cn1c(N=NC(=O)c2ccccc2)c(O)c2ccccc21 returned HP1b binding inh 32µM, ALOX12 inh inactive, JMJD2A Tudor inh 32µM, G9a block inconclusive, Sfp PPTase inh inactive and BAZ2B block 22µM.
`COc1ccc(N2CCN(CCCNC(=O)c3ccc4nc(CCc5ccccc5)oc4c3)CC2)cc1` gave HP1b binding inh inactive, ALOX12 inh inactive, JMJD2A Tudor inh 22.4µM, G9a block inconclusive and BAZ2B block 31.6µM.
For CCc1c(C)sc2nc3c(C(=O)N4CCOCC4)cc(C(=O)c4ccccc4O)cn3c(=O)c12 the results were HP1b binding inh inactive, ALOX12 inh inactive, JMJD2A Tudor inh inconclusive, G9a block inactive, Sfp PPTase inh inactive and BAZ2B block inconclusive.
For O=C(CN1C(=O)NC2(CCCCC2)C1=O)Nc1cc(C(F)(F)F)ccc1N1CCCCC1 the results were HP1b binding inh inactive, ALOX12 inh inactive, JMJD2A Tudor inh inactive, G9a block inactive[0.501 µM] and BAZ2B block inactive.
`COC(=O)c1ccc2c(c1)C(C)(C)C(/C=C/c1ccc(O)cc1)=[N+]2C` gave HP1b binding inh inconclusive, ALOX12 inh 5.6µM, JMJD2A Tudor inh 50µM, G9a block 7.1µM, Sfp PPTase inh 45µM and BAZ2B block 28µM.
Screening Cc1nc2ncnn2c(N2CCCCC2)c1Cc1ccccc1 returned ALOX12 inh inactive.
For O=C(CSc1ccc([N+](=O)[O-])cn1)Nc1ccc2c(c1)OCO2 the results were HP1b binding inh inactive, ALOX12 inh inactive, JMJD2A Tudor inh inactive, G9a block 44.7µM, Sfp PPTase inh inactive and BAZ2B block inconclusive.
`O=C(c1c[nH]c2ccccc12)C(NCc1ccccc1)c1ccccc1` (stereo unspecified) gave ALOX12 inh inactive.
Screening CC(C)(C)c1nc(C(=O)N2CCCC2)n2ccccc12 returned ALOX12 inh inactive.
OCCN1CCN(C(=S)c2ccc(Cl)c(Cl)c2)CC1 was read as HP1b binding inh inconclusive, ALOX12 inh inactive, JMJD2A Tudor inh 56µM, G9a block 2µM, Sfp PPTase inh 3.2µM and BAZ2B block inactive.
`CC(C)CN1C(=O)c2cccn2CC1CNC(=O)c1cccn1C` (stereo unspecified) gave ALOX12 inh inactive.
For CCOC(=O)C1CCCN(C(=O)Cc2c(C(=O)O)[nH]c3ccccc23)C1 (stereo unspecified) the results were HP1b binding inh inactive, ALOX12 inh inactive, JMJD2A Tudor inh inactive, G9a block inactive[2.33 µM], Sfp PPTase inh inactive and BAZ2B block inactive.
For COc1ccc(-c2c(=O)n(OCc3ccccn3)c3ccccc3[n+]2[O-])cc1OC the results were HP1b binding inh inactive, ALOX12 inh inactive, JMJD2A Tudor inh inactive, G9a block inconclusive, Sfp PPTase inh inactive and BAZ2B block inactive.
